Results filed as inconclusive are left out. Active and inactive are the calls of the source. Unless noted, the call rests on the fitted dose curve; in most records, active means well fitted curve in the direction sought with a large enough effect in the repeat runs; inconclusive means weak or mixed curves; inactive means no such curve, though single readings can be large; an effect the other way counts as inactive or inconclusive.
How the values were obtained:
[1] = qHTS assay to identify aromatase inhibitors - cell viability counter screen (AID 743084);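 further: cells stimulated with testosterone during compound exposure; nearly all actives have a fitted effect of over 55% in size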
[2] = target: Aryl hydrocarbon receptor (Homo sapiens) (UniProt P35869); test: qHTS assay to identify small molecule that activate the aryl hydrocarbon receptor (AhR) signaling pathway (AID 743085);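 further: HG2L7.5c1 human HepG2 liver cells with stably integrated DRE-driven firefly reporter; series mostly up to about 70 µM; nearly all actives have a fitted effect of over 15% in size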
Method in brief: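 Steps: seed HepG2-AhR-luc cells; allow 5 h at 37C; pin-transfer test compound or vehicle; incubate 24 h at 37C; add viability dye (30 min, 37C) and read fluorescence; add luciferase substrate (30 min, RT) and read luminescence.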

[3] = qHTS assay to identify small molecule that activate the aryl hydrocarbon receptor (AhR) signaling pathway - cell viability counter screen (AID 743086);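 further: HepG2 liver cells carrying the AhR DRE luciferase reporter; series mostly up to about 70 µM; nearly all actives have a fitted effect of over 45% in size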
Method in brief: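 HepG2-AhR-luc (HG2L7.5c1) cells, 4000/well, were preincubated 5 h at 37C, exposed to compound in qHTS format for 24 hr at 37C, then given CellTiter-Fluor for 30 min; viability was read as fluorescence in the reporter wells.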

[4] = qHTS assay to identify small molecule antagonists of the peroxisome proliferator-activated receptor gamma (PPARg) signaling pathway - cell viability counter screen (AID 743194); further: nearly all actives have a fitted effect of over 55% in size
Method in brief: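 PPARg-UAS-bla HEK293H cells were plated, rested 5 h at 37 C, then treated with compounds plus rosiglitazone (50 nM final) for 17 h at 37 C; viability was then read by CellTiter-Glo luminescence after 30 min at room temperature.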

[5] = qHTS assay for small molecule agonists of the antioxidant response element (ARE) signaling pathway (AID 743202; active means well fitted activation curve with a large enough effect in the signal ratio in the repeat runs, not every such curve was filed as active; the % refers to the signal ratio)
Method in brief: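 Following a 16 h, 37 C exposure of reporter HepG2 cells (ARE-driven beta-lactamase, 2,000 cells/well) to compounds, FRET substrate was applied for 2 h at room temperature and fluorescence intensity recorded.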

[6] = qHTS assay for small molecule agonists of the antioxidant response element (ARE) signaling pathway - cell viability counter screen (AID 743203; calls by dose curve; further: nearly all actives have a fitted effect of over 55% in size)
Method in brief: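 Viability counter screen: stably transfected ARE-bla HepG2 line, 16 hrs compound exposure at 37C/5% CO2, ATP-based CellTiter-Glo luminescence measured in the reporter wells.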

[7] = qHTS assay for small molecule activators of the heat shock response signaling pathway - cell viability counter screen (AID 743209); further: nearly all actives have a fitted effect of over 50% in size
Method in brief: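 Viability of HSE-bla HeLa cells is measured with CellTiter-Glo in the wells already used for the reporter read. Compound exposure lasts 5 h at 37 C, and luminescence is read after 30 min at room temperature.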

[8] = qHTS assay to identify small molecule agonists of the peroxisome proliferator-activated receptor delta (PPARd) signaling pathway - cell viability counter screen (AID 743211); further: nearly all actives have a fitted effect of over 55% in size
Method in brief: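 Viability of GeneBLAzer PPARd UAS-bla HEK293H cells was assessed after 17 h compound incubation at 37C, using CellTiter-Glo reagent added after the reporter read and luminescence recorded 30 min later.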

[9] = target: Peroxisome proliferator-activated receptor delta (Homo sapiens) (UniProt Q03181); test: qHTS assay to identify small molecule agonists of the peroxisome proliferator-activated receptor delta (PPARd) signaling pathway (AID 743212; calls by dose curve)
Method in brief: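 Beta-lactamase reporter read by fluorescence (LiveBLAzer B/G FRET, 2 h, room temperature). Test agents, in DMSO, incubated at 37 C with PPARd-bla HEK293H cells.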

[10] = qHTS assay to identify small molecule antagonists of the peroxisome proliferator-activated receptor delta (PPARd) signaling pathway - cell viability counter screen (AID 743213); further: nearly all actives have a fitted effect of over 50% in size
Method in brief: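 HEK293H cells with the PPARd UAS-bla reporter, co-treated 17 h at 37 C with compounds and L165041 (300 nM final), were lysed with CellTiter-Glo. Luminescence indicated viable cell content.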

[11] = target: Bile acid receptor (Homo sapiens) (UniProt Q96RI1); test: qHTS assay to identify small molecule antagonists of the farnesoid-X-receptor (FXR) signaling pathway (AID 743217; active means well fitted inhibition curve with a large enough effect in the signal ratio in the repeat runs, not every such curve was filed as active; the % refers to the signal ratio)
Method in brief: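 Screen of the Tox21 10K library in quantitative HTS format using FXR-UAS-bla HEK 293T reporter cells. Agonist chenodeoxycholic acid, 50 uM final, added with compounds; 16 h incubation at 37 °C; beta-lactamase FRET fluorescence measured.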

[12] = qHTS assay to identify small molecule agonists of the farnesoid-X-receptor (FXR) signaling pathway - cell viability counter screen (AID 743218); further: nearly all actives have a fitted effect of over 45% in size
Method in brief: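 Viability of FXR-bla HEK 293T cells is measured by ATP-based CellTiter-Glo luminescence following 16 h compound treatment at 37 C and a prior 2 h room-temperature beta-lactamase substrate step.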

[13] = target: Bile acid receptor (Homo sapiens) (UniProt Q96RI1); test: qHTS assay to identify small molecule agonists of the farnesoid-X-receptor (FXR) signaling pathway (AID 743220; active means well fitted activation curve with a large enough effect in the signal ratio in the repeat runs, not every such curve was filed as active; the % refers to the signal ratio)
Method in brief: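 FXR-UAS-bla HEK 293T cells carrying a UAS-driven beta-lactamase reporter were plated for 5 h at 37C/5% CO2, then exposed to DMSO-dissolved Tox21 10K compounds for 16 h at 37C. A LiveBLAzer B/G FRET substrate was loaded for 2 h at room temperature before fluorescence reading.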

[14] = qHTS assay to identify small molecule antagonists of the farnesoid-X-receptor (FXR) signaling pathway - cell viability counter screen (AID 743221; active means well fitted cell-killing curve with a large enough effect in the repeat runs, not every such curve was filed as active; further: nearly all actives have a fitted effect of over 50% in size)
Method in brief: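 Quantitative HTS of the Tox21 10K library run in parallel with the beta-lactamase reporter read. HEK 293T cells carrying a UAS-driven bla reporter got compound and 50 uM CDCA (final) for 16 h; ATP-based luminescence followed.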

[15] = target: Vitamin D3 receptor (Homo sapiens) (UniProt P11473); test: qHTS assay to identify small molecule agonists of the vitamin D receptor (VDR) signaling pathway (AID 743222; calls by dose curve)
Method in brief: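 Fluorescence from cleaved LiveBLAzer B/G FRET substrate served as readout. VDR-bla cells had been treated 16 h at 37C with test compounds in DMSO, following a 4 h settling period, and substrate was loaded for 2 h at RT.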

[16] = target: Vitamin D3 receptor (Homo sapiens) (UniProt P11473); test: qHTS assay to identify small molecule antagonists of the vitamin D receptor (VDR) signaling pathway (AID 743223; active means well fitted inhibition curve with a large enough effect in the signal ratio in the repeat runs, not every such curve was filed as active; the % refers to the signal ratio)
Method in brief: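 Fluorescence from LiveBLAzer B/G FRET substrate, read after 2 h at room temperature, reflects beta-lactamase reporter activity in VDR-bla cells treated 16 h at 37C with compounds and agonist 1alpha,25-dihydroxyvitamin D3 (3 nM final).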

[17] = target: Peroxisome proliferator-activated receptor gamma (Homo sapiens) (UniProt P37231); test: qHTS assay to identify small molecule agonists of the peroxisome proliferator-activated receptor gamma (PPARg) signaling pathway (AID 743094; active means well fitted activation curve with a large enough effect in the signal ratio in the repeat runs, not every such curve was filed as active; the % refers to the signal ratio)
Method in brief: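 Reporter activation was scored by fluorescence of cleaved LiveBLAzer B/G substrate (1 h, room temperature) in PPARg-bla HEK293H cells previously treated 17 h at 37C with DMSO-dissolved compounds.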

[18] = target: Peroxisome proliferator-activated receptor gamma (Homo sapiens) (UniProt P37231); test: qHTS assay to identify small molecule antagonists of the peroxisome proliferator-activated receptor gamma (PPARg) signaling pathway (AID 743191; calls by dose curve; further: series mostly up to about 63 µM; nearly all actives have a fitted effect of over 30% in size)
Method in brief: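 GeneBLAzer PPARg UAS-bla HEK293H cells carrying a UAS-driven beta-lactamase reporter were plated at 3000 cells/well, preincubated 5 h at 37C, then given compound for 17 h at 37C; LiveBLAzer B/G FRET substrate was read after 1 h at room temperature.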

[19] = qHTS assay for small molecule activators of the heat shock response signaling pathway (AID 743210; active means well fitted activation curve with a large enough effect in the signal ratio in the repeat runs, with a control signal flat, not every such curve was filed as active; the % refers to the signal ratio; further: series mostly up to about 63 µM)
Method in brief: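 Heat shock element–beta-lactamase HeLa reporter cells; qHTS with compounds for 5 h at 37 C; detection by FRET substrate fluorescence after 2.5 h at RT.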

[20] = target: Peroxisome proliferator-activated receptor delta (Homo sapiens) (UniProt Q03181); test: qHTS assay to identify small molecule antagonists of the peroxisome proliferator-activated receptor delta (PPARd) signaling pathway (AID 743215; active means well fitted inhibition curve with a large enough effect in the signal ratio in the repeat runs, not every such curve was filed as active; the % refers to the signal ratio;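 further: cells stimulated with agonist L165041 at 300 nM final during compound exposure; series mostly up to about 62 µM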)
Method in brief: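 Plated HEK293H PPARd-bla cells rested 5 h at 37 C and 5% CO2. Compound, then agonist L165041 at 300 nM final, was added; 17 h at 37 C followed. Substrate loading, 2 h room temperature, fluorescence measured.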

Measured: Potency

Aryl hydrocarbon receptor (Homo sapiens), sequence (P35869 whole entry, looked up): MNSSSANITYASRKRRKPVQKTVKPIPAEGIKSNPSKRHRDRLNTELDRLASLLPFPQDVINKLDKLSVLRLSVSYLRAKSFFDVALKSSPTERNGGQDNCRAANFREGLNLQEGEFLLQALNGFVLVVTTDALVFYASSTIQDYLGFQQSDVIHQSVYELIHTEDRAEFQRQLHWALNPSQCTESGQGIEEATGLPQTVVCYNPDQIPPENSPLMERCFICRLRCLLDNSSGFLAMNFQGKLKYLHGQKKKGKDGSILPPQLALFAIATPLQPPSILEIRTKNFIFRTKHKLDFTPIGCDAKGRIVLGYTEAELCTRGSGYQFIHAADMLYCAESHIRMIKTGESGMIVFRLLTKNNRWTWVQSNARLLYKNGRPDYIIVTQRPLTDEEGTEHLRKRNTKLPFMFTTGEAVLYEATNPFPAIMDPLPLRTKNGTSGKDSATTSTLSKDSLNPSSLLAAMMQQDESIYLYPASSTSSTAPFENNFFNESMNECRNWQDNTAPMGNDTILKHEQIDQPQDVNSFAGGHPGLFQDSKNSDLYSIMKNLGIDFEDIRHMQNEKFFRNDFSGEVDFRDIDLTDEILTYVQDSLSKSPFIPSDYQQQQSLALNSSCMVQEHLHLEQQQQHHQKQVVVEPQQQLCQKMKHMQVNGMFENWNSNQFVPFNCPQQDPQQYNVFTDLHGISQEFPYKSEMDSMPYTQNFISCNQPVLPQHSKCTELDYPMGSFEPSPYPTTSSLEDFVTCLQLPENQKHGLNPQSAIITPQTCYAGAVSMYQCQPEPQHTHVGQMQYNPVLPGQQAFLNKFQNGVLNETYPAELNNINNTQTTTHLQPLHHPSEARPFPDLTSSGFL
Peroxisome proliferator-activated receptor delta (Homo sapiens), sequence (Q03181 whole entry, looked up): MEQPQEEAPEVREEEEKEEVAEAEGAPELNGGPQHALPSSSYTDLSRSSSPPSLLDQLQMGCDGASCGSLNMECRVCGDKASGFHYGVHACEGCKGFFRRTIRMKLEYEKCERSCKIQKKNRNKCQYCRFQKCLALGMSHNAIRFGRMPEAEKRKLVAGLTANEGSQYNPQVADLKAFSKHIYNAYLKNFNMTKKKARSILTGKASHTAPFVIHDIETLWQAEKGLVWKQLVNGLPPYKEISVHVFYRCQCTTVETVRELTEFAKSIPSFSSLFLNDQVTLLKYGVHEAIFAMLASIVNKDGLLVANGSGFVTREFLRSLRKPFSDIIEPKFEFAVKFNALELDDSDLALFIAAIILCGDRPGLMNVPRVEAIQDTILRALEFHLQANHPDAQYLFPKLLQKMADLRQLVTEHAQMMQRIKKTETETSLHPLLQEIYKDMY
Peroxisome proliferator-activated receptor gamma (Homo sapiens), sequence (P37231 whole entry, looked up): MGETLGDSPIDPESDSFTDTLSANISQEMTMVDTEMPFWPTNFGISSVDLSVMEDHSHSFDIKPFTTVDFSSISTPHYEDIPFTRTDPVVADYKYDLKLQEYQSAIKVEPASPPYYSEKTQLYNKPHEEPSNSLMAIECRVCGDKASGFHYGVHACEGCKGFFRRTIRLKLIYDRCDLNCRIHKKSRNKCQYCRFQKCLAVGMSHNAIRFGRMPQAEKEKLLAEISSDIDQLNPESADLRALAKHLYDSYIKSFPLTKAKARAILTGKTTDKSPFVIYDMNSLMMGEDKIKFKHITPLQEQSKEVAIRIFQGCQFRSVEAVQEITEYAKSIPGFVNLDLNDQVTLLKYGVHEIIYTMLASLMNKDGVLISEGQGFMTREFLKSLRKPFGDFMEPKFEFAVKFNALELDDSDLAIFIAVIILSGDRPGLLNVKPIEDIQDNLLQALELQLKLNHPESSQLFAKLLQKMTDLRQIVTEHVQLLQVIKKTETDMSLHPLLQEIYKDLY
Bile acid receptor (Homo sapiens), sequence (Q96RI1 whole entry, looked up): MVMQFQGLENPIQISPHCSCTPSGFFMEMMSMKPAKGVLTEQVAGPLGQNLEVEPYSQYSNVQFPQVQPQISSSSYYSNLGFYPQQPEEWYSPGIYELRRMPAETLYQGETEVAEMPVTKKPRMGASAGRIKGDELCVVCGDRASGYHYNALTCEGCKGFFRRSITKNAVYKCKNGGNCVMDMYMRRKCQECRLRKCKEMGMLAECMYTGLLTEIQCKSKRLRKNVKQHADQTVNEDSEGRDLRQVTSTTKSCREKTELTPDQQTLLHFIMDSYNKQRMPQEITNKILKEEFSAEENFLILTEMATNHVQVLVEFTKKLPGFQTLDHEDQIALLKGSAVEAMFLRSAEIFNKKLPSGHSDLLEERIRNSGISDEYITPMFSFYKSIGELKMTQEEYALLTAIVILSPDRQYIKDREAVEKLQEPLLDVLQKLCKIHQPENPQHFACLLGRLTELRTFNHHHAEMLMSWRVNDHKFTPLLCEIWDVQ
Vitamin D3 receptor (Homo sapiens), sequence (P11473 whole entry, looked up): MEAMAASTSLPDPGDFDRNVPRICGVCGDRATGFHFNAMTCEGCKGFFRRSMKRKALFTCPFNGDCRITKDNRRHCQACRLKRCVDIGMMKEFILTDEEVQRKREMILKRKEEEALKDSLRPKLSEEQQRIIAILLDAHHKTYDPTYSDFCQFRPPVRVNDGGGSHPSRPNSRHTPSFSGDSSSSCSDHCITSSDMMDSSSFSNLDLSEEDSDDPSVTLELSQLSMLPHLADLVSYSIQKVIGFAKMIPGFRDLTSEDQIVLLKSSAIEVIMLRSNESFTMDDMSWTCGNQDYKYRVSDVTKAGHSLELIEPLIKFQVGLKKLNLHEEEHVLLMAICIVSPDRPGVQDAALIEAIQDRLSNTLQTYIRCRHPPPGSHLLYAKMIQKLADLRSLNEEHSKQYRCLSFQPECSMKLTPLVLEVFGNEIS

CC(C)CCCCCCOC(=O)C1CCCCC1C(=O)OCCCCCCC(C)C (centres undefined)
inactive: [1] | [2] | [3] | [4] | [5] | [6] | [7] | [8] | [9] | [10] | [11] | [12] | [13] | [14] | [15] | [16]

CC(C)CCC(=O)CCC(C)C
inactive: [1] | [3] | [17] | [18] | [4] | [6] | [7] | [19] | [8] | [10] | [14] | [15] | [16]

C1CCN2C[C@@H]3C[C@@H](CN4CCCC[C@@H]34)[C@H]2C1
inactive: [1] | [2] | [3] | [5] | [6] | [7] | [19] | [8] | [9] | [10] | [12] | [14] | [15] | [16]

CCN(Cc1cccc(S(=O)(=O)O)c1)c1ccccc1
inactive: [1] | [2] | [3] | [4] | [5] | [7] | [19] | [8] | [10] | [11] | [12] | [13] | [14] | [15] | [16]

O=C(O)c1c(Cl)ccc(Cl)c1Cl
inactive: [1] | [3] | [17] | [4] | [5] | [6] | [7] | [19] | [8] | [9] | [10] | [20] | [12] | [14] | [15]

CC(C)(c1ccc(Oc2ccc3c(c2)C(=O)OC3=O)cc1)c1ccc(Oc2ccc3c(c2)C(=O)OC3=O)cc1
inactive: [1] | [2] | [3] | [4] | [5] | [6] | [7] | [19] | [8] | [10] | [20] | [12] | [14] | [15]

Cc1cccc(NC(=S)N(C)C)c1
inactive: [3] | [5] | [6] | [7] | [8] | [9] | [10] | [20] | [11] | [13] | [14] | [15] | [16]

CCOC(=O)C(=O)c1csc(NC=O)n1
inactive: [4] | [5] | [7] | [19] | [8] | [9] | [10] | [20] | [11] | [13] | [14] | [15] | [16]

O=S(=O)(O)c1cc(O)ccc1O
inactive: [4] | [6] | [7] | [19] | [8] | [9] | [10] | [20] | [14] | [15] | [16]

Reference: PubChem BioAssay (Tox21)
